# A selection: hits, their analogues and other compounds. The true share with any hit is near 2.7%.
# Nrf2 activator = activators of Nrf2 (ARE) signaling | AREc32 ARE-luciferase reporter (MCF7-derived line), luminescence, 24 h | Potency, µM (doses to about 46.1 µM), for the others: at the highest dose activation, most hits filed as activators | 410,000 compounds, 0.31% hits; note: potency is the fitted concentration of half-maximal effect; % of control where 0% means no effect; nearly all actives have a fitted effect of over 65% in size
#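 Reporter line AREc32 (ARE-Fluc), seeded overnight in OPTI-MEM with 5% FBS; compound pin-transferred, 24 hr at 37 deg C, 5% CO2; luminescent read-out.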
# ERG Ets-DNA blk = ERG Ets/DNA interaction inhibition; fluorescence polarization, His-ERG Ets domain / labelled DNA; 370,000 compounds, 0.028% hits; Potency, µM (doses to about 76.9 µM), inactives show at the top dose FP activity, negative = inhibition, hits mostly inhibitors; P11308; active = well fitted inhibition curve with a large enough effect in the polarisation, with a control signal flat; inconclusive = small, poorly fitted or top-dose-only effect, or effect the other way, or a change in a side signal; inactive = no such curve, though single readings can be large or run the other way; the % refers to the polarisation;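 note: polarization taken with two DNA probes labelled with fluorescein and Texas red; potency is the fitted concentration of half-maximal effect; % of control where 0% means no effect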
# Target sequence (P11308 whole entry, looked up, the tested form may be a part): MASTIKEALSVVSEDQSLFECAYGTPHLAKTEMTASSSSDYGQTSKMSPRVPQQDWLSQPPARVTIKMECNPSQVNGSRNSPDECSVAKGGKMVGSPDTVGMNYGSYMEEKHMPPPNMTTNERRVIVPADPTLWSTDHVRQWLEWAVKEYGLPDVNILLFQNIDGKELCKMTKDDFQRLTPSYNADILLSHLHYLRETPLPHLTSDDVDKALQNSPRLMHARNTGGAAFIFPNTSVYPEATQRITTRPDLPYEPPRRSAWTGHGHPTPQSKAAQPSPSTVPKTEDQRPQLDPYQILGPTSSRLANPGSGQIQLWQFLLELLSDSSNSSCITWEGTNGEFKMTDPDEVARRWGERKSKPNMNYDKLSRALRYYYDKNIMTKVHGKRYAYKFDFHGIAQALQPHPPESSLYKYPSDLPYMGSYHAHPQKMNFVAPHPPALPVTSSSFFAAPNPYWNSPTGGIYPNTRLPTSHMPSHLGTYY
#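 His-tagged ERG Ets domain (1 uM in the protein solution; 300mM KCl, 50mM Tris-HCl, 1mM EDTA, 1mM DTT, pH 7.5) received compound, then a probe mix of 5 nM fluorescein-DNA and 100nM Texas-615-DNA. Fluorescence polarization was read for both dyes.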
# Nrf2 block = inhibitors of Nrf2 signaling; A549 ARE-Fluc reporter, luciferase luminescence, 18-24 h; Potency, µM (series often up to 46 µM), inactives show at the top dose activity change, negative = inhibition, hits mostly inhibitors; 360,000 compounds, 2.1% hits; AID 504444; note: potency is the fitted concentration of half-maximal effect; % is set by controls: 0 for no effect and ±100 for the full control effect; nearly all actives have a fitted effect of over 60% in size
#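 Nrf2 activity is the BugLite luminescence, read 15 min after reagent at room temperature, following CellTiter-Fluor cytotoxicity readout (30 min, 37C). Compound titrations were applied for 18-24 h to 5000 A549 ARE_Fluc cells/well in 5% FBS OPTI-MEM.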
# LDHA inh = blocks human lactate dehydrogenase A; 480,000 compounds, 0.15% hits; purified LDHA, NADH/diaphorase-resazurin fluorescence; active compounds read low; activity change, % (values are at about 110 or 230 µM); P00338; AID 1347041; in the data active = activity change below about -30%; inconclusive = mostly about -25% to -30%;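 note: plate controls were DMSO wells for no effect and wells without enzyme for full effect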
#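 LDH5 2 nM; NADH 0.06 mM, pyruvate 0.2 mM; 200 mM Tris pH 7.4, EDTA, Tween-20; 5 min RT. Detection: diaphorase 0.133 mg/mL + resazurin 37 µM, fluorescence ex540/em590 at 0 and 20 min; normalized to enzyme-free and DMSO wells.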
# A549 tox = kills or reduces viability of A549 cells in Nrf2 counter-screen. AID 504648. Potency, µM (highest dose often 46 µM), without a hit: at the highest dose activity change, negative = cytotoxicity, most hits filed as inhibitors. 390,000 compounds, 0.16% hits. A549 ARE-Fluc cells, CellTiter-Fluor viability, 18-24 h; note: potency is the fitted concentration of half-maximal effect; % is set by controls: 0 for no effect and ±100 for the full control effect
#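 A549 ARE-Fluc cells in 5% FBS OPTI-MEM, 5000 cells/well, rested 2 h then exposed to compounds in concentration-response for 18-24 h at 37 °C. Viability by CellTiter-Fluor fluorescence (Ex 405/Em 525) after 30 min; luciferase luminescence (BugLite, 15 min, RT) read afterwards.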
# ALOX12 inh = ALOX12 (human) lipoxygenase inhibition; Potency, µM (highest dose often 108 µM), without a hit: at the highest dose activity change, negative = inhibition, hits mostly inhibitors; P18054; 580,000 compounds, 1.1% hits; purified 12hLO, xylenol orange hydroperoxide absorbance; AID 1671190; note: potency is the fitted concentration of half-maximal effect; % is set by controls: 0 for no effect and ±100 for the full control effect
#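 Hydroperoxide product was detected by ferrous iron/xylenol orange as the 573 to 405 nm absorbance ratio. Arachidonic acid at 40 uM (final) was turned over for 30 min at room temperature by 150 nM human 12hLO, pH 7.0 Hepes buffer, after 15 min compound preincubation.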
# * = called active by the depositor; ? = inconclusive; . = no result given; ! = a repeat was not active. Unless noted, calls come from the whole dose curve; as a rule, active = well fitted curve in the direction sought with a large enough effect; inconclusive = small, poorly fitted or top-dose-only effect, or another doubt; inactive = no such curve, though single readings can be large; an effect the other way counts as inactive or inconclusive.
SMILES,Nrf2 activator,ERG Ets-DNA blk,Nrf2 block,LDHA inh,A549 tox,ALOX12 inh
Oc1cc2ccccc2cc1-c1n[nH]c(=S)n1Cc1ccco1,3%,-2%,1%,2,5%,40µM*
CCOC(=O)CNCc1ccc(F)cc1,.,.,.,1,.,-4%
CC#CCN1c2ccccc2[C@]23C[C@@H](C(=O)OC)N(C(=O)c4cc(C)oc4C)C2=NC(C(=O)OC)=C(C(=O)OC)[C@H]13,0%,-6%,16µM*,1,-15%,-12%
O=C1NN(c2cccc(Br)c2)C(=O)/C1=C\c1ccccc1,-1%,-11%,?,4,-2%,5.6µM*
NC(=O)CC(NC(=O)Cc1ccc(Br)cc1)c1ccc(NC2CCCCCCC2)c([N+](=O)[O-])c1 (configuration not stated),-1%,2%,?,-2,?,-14%
Oc1ccc(-c2csc(-c3ccccc3)n2)cc1O,?,-1%,2%,16,?,7.1µM*
COc1ccc(/C(N)=N/OC(=O)Cc2ccc(OC)c(OC)c2)cc1,1%,.,15µM*,-6,-13%,3%
COc1ccc(C)cc1-n1nnnc1SCc1cc(=O)n2cc(C)ccc2n1,0%,4%,13µM*,-3,-21%,-1%
N#Cc1c(SCC(=O)Nc2nccs2)sc2c(O)cc(=O)[nH]c12,0%,24%,6%,1,-3%,?
O=C1/C(=C\c2ccc(Br)o2)Cc2ccccc21,11µM*,15%,?,6,1%,?
CCCCn1c(=O)c2c(nc(-n3nc(C)c(C)c3C)n2Cc2ccc(F)cc2)n(C)c1=O,.,.,.,1,.,-1%
S=C(NCCCN1CCOCC1)N1CCN(c2nc(-c3ccc(Cl)cc3)cs2)CC1,-3%,10%,13µM*,-2,?,?
Cc1ccc(NC(=S)NC2CCSc3ccccc32)cc1C (configuration not stated),0%,3%,23µM*,-2,-22%,45µM*
Cn1nc(C(=O)NCCN2CCCCCC2)c2c1-c1ccccc1OC2,.,.,.,10,.,6%
CC(NC(=O)/C(C#N)=C\c1ccccc1)C1CC2CCC1C2 (configuration not stated),.,.,.,5,.,23%
COc1ccc(S(=O)(=O)N2CCCCCC2)cc1C(=O)N(C)CC(=O)Nc1ccc(F)cc1,0%,5%,-16%,-6,0%,16%
Cc1ccc(S(=O)(=O)Nc2ccc(Cl)cc2O)cc1,.,.,.,14,.,28µM*
Cc1ccccc1CCNC(=O)c1ccc2c(c1)CCCC2,.,.,.,13,.,?
NCCc1nnc(SCc2c(Cl)cccc2Cl)o1,0%,-1%,-6%,0,-4%,0%
COc1ccc(-c2nn(-c3ccccc3)cc2/C=N/NC(=O)c2ccc(Br)o2)cc1,4%,?,?,0,?,-22%
O=S(=O)(O)c1cc(O)c2ccc(Nc3ccccc3)cc2c1,4%,3%,-6%,39,-5%,18µM*
S=c1[nH]nc(-c2cc(-c3ccccc3)n[nH]2)n1/N=C/c1ccc(Cl)cc1,6%,6%,?,0,-8%,-113%
OCc1ccc(CN2C[C@H](O)C[C@H]2c2nc(-c3ccc(F)cc3)no2)o1,.,.,.,.,.,25µM*
CCOC(=O)c1ccc(NC(=O)CSc2nc(=O)n(CCN3CCOCC3)c3c2CCC3)cc1,4%,5%,18µM*,0,0%,-14%
N#Cc1nc(COc2ccc3c(c2)OCO3)oc1NC1CC1,.,.,.,35,.,?
SMILES,Nrf2 activator,ERG Ets-DNA blk,Nrf2 block,LDHA inh,A549 tox,ALOX12 inh
CC(C(=O)N(C)Cc1ccccc1)S(=O)(=O)Cc1ccc(Cl)c(Cl)c1 (configuration not stated),.,.,.,0,.,?
COc1ccc(C(=S)NCS(=O)(=O)c2ccc(C)cc2)cc1,0%,2%,12%,-1,7%,16µM*
COc1ccc(/C=N\NC(=O)c2ccccc2F)cc1COc1ccc(F)cc1,0%,-6%,-15%,-9,1%,11%
Cc1ccc(SCCC(=O)N/N=C/c2ccncc2)cc1,0%,1%,15µM*,-11,6%,-2%
CCOC(=O)c1oc2cc(OCC(N)=O)ccc2c(=O)c1-c1ccc(Br)cc1,.,.,.,-1,.,-19%
O=C(c1cc(-c2ccccc2)on1)N1CCCc2ccccc21,24%,12%,7%,1,6%,5%
CCCc1nnc(NC(=O)CCC(=O)N2CCN(Cc3cc(F)ccc3OC)CC2)s1,-1%,-1%,-20%,-4,-11%,6%
CCN(C(=O)C1CCCN(c2ncnc3c2nc2n3CCCCC2)C1)c1cccc(Cl)c1 (configuration not stated),2%,15%,15µM*!,-1,0%,-7%
CCOC(=O)C1CCN(c2nc3ccccc3n3c(=O)n(CC(=O)Nc4ccccc4C#N)nc23)CC1,.,.,.,-9,.,-23%
O=C1CC(NNc2ccccc2)C(=O)N1c1ccccc1 (configuration not stated),2%,3%,5%,2,5%,45µM*
O=C(Nc1ccc2oc(=O)ccc2c1)c1cccc2c(Cl)cccc12,.,.,.,5,.,-3%
Cc1ccc(-c2cc3c(=O)n(CCNC(=O)Cc4ccc(Cl)cc4)ccn3n2)cc1C,.,.,.,.,.,40µM*
CN1CCCN(Cc2ccccc2C(F)(F)F)CC1,0%,-3%,6%,-34*,1%,?
CN(C)C(=O)C1CC1c1ccc(Br)cc1 (configuration not stated),.,.,.,6,.,?
CC(=O)c1ccc(N2CCC(c3cc(-c4ccc(Cl)cc4Cl)n[nH]3)CC2)c([N+](=O)[O-])c1,-1%,-17%,16µM*,3,?,0%
O=C(Nc1ccc(F)cc1)C1=C(N2CCOCC2)c2ccccc2S1(=O)=O,.,.,.,-5,.,8%
O=C(Nc1nc(-c2ccc(Cl)s2)cs1)c1ccccc1F,.,.,.,8,.,?
O=C(c1ccc2n[nH]nc2c1)N1CCN(c2ccc(C(F)(F)F)cn2)CC1,0%,7%,15µM*,1,-12%,183%
COc1ccc(-n2c(=S)[nH]c3ccccc3c2=S)cc1,0%,4%,?,-1,-7%,-2%
CCOC(=O)C1CCCN(C(=O)Cn2cccc2-c2nc(-c3ccc(C)cc3)no2)C1 (configuration not stated),.,.,.,-5,.,1%
O=C(Nc1ccc(S(=O)(=O)Nc2ccccc2)cc1)C1COc2ccccc2O1 (configuration not stated),3%,.,18µM*,-1,-27%,-2%
CCOC(=O)c1cccc(NC(=O)COc2ccc([N+](=O)[O-])cc2)c1,0%,.,26µM*,-2,-10%,3%
Cc1cccc(OCC2(CNC(=O)c3cc(C)nn3C)C[C@@H](O)[C@@H](O)C2)n1 (some centres not stated),.,.,.,.,.,25µM*
CC(=O)Nc1ccc(Br)c(Cl)c1,0%,-4%,0%,-2,-2%,128%
CCCN(CC)c1ccc(/C=N/NC(=S)Nc2cccc(C)c2)cc1,.,.,.,7,.,?
